Source: PubChem BioAssay
Compounds with a hit are over-represented: about 3.9% of the library has one in this group of screens.
TWEAK Fn14 block: inhibitors of TWEAK-Fn14 signaling, primary screen, luciferase reporter cells, uHTS. TWEAK-stimulated Fn14 reporter cells, luciferase luminescence, 8 h. inhibition, % at 10 µM. AID 1159606, 2016. hit rate 2% among 360,000; in the data active = inhibition above about 50%
HIF-2a block: HIF-2a reporter inhibitors, primary screen, luminescence, 786-0 RCC cells; inhibition, % at 18.8 µM; 786-0 RCC cells HIF-2a reporter, luciferase luminescence, overnight; hit rate 0.72% among 360,000;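 active = inhibition of the luminescence signal of 40% or more relative to plate controls, in a single-dose primary screen at 18.75 µM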
Peg3 prom inh: Peg3 promoter-driven luciferase inhibitors, primary screen, cell-based, HeLa, luciferase luminescence; HeLa PEG-Prom luciferase reporter, overnight; inhibition, % at 20 µM; hit rate 1.7% among 360,000; AID 588405, 2011;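 active = inhibition of at least 50% at 20 µM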
TROY NFkB inh: inhibitors of TROY-driven NF-kB signaling, primary screen, Q293 LMP1-TROYcd cells, NF-kB luciferase, uHTS; AID 1347056, 2019; hit rate 0.98% among 360,000; Q293 LMP1-TROYcd NF-kB luciferase reporter, 4 h; inhibition, % at 10 µM;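 active = compounds whose plate-normalised and pattern-corrected inhibition of the luciferase reporter signal at the single screening dose is 50% or more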
CF NFkB inh: inhibitors of PAF-induced NF-kB signaling, primary screen, cell-based, GFP fluorescence, uHTS; inhibition, % at 5 µM; KKLEB NF-kB-GFP reporter, GFP fluorescence overnight; hit rate 0.86% among 360,000;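 active = at least 50% inhibition at 5 µM, scaled per plate between neutral and stimulator controls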;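 note: PAF is a Pseudomonas aeruginosa culture filtrate used as stimulus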
KKLEB tox: cytotoxicity in KKLEB CF airway cells, primary screen, cytotoxicity control for CF NF-kB inhibitor project, cell-based, uHTS, fluorescence assay plates | KKLEB CF airway cells viability, ATPlite luminescence, overnight; hits give low values; cells stimulated with P. aeruginosa culture filtrate | activity change (cytotoxicity), % at 5 µM | hit rate 0.36% among 360,000 | AID 602141, 2011;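 active = corrected activity change at or below -50% at 5 µM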
Numbers stand for hits; – = inactive; · = not tested or not shown.

SMILES | TWEAK Fn14 block | HIF-2a block | Peg3 prom inh | TROY NFkB inh | CF NFkB inh | KKLEB tox
CC(NC(=O)COC(=O)c1ccccc1Nc1ccccc1)c1ccccc1 (centres undefined) | – | – | – | – | – | –
CCC1(c2ccccc2)ON(c2c(Br)cccc2Br)C1=O (centres undefined) | – | – | 73.0 | – | – | –
O=C(O)CSc1cc(NS(=O)(=O)c2cccc([N+](=O)[O-])c2)c2ccccc2c1O | 91 | – | – | 62 | 72 | –
COc1cc2c3nnc(-c4ccc(F)cc4)c-3cn(Cc3cccc(C)c3)c2cc1OC | – | – | 100.2 | – | – | -76.8
Cc1cccc2c3nc4ccccc4nc3n(CCCN3C(=O)c4ccccc4C3=O)c12 | 71 | – | – | – | – | –
O=[N+]([O-])c1ccc(-c2nc(Nc3ccc(O)cc3)c3ccccc3n2)cc1 | – | – | 64 | – | – | –
CCN1CCN(/C=N/c2nc3c(s2)CCCC3)CC1 | 96 | – | 55 | 86 | – | –
CCCc1ccc(C2C3=C(CC(C)(C)CC3=O)NC3=C2C(=O)c2ccccc23)cc1 (centres undefined) | 55.0 | – | 55.9 | – | – | –
NC(=O)COC(=O)c1ccccc1Nc1ccc(SC(F)F)cc1 | – | – | – | – | – | –
COc1ccc(OC)c(NC(=O)CSc2nc3ccccc3c(=O)n2CCNC(C)=O)c1 | 76 | – | – | – | – | –
CS(=O)(=O)NNC(=O)c1sccc1OCc1ncc(C(F)(F)F)cc1Cl | – | – | – | – | – | –
CCCn1c(C)cc(C(=O)CSc2nc3ccccc3c(=O)n2Cc2ccco2)c1C | 59.2 | – | – | – | – | –
COc1cc(OC)c(OC)cc1/C=C1\CCC/C(=C\c2cc(OC)c(OC)cc2OC)C1=O | 56 | – | 72 | – | – | –
Cc1ccccc1S(=O)(=O)Cc1ccc(C(=O)N2CC(C)CC(C)C2)o1 (centres undefined) | – | – | – | – | – | –
CCN1CCN(c2ncnc3c2sc(=S)n3-c2ccccc2)CC1 | – | – | – | – | – | –
Cc1cccc(Nc2nc(-c3c(C)nc4ccccn34)cs2)c1 | 65.9 | – | – | – | – | –
CCOc1cc(/C=N/NC(=O)c2nn(C)cc2Br)ccc1OCc1ccccc1Cl | 57 | – | – | – | – | –
COc1ccc(CC(=O)Nc2nc(-c3ccccc3)c(C(C)=O)s2)cc1OC | 57 | – | – | – | – | –
CC(C)N1CCc2c(sc(NC(=O)c3ccco3)c2C(N)=O)C1 | – | – | – | – | – | –
Cc1c(Cl)cccc1NC(=S)/C(=C(\[O-])c1ccc(Cl)s1)[n+]1ccccc1 | – | – | 58 | – | – | –
O=C1C(Cl)=C(NCCCO)C(=O)c2ccccc21 | – | 72.0 | – | – | – | –
COc1ccc2c(CC(=O)Nc3ccc(OC)c(S(=O)(=O)N4CCOCC4)c3)coc2c1 | – | – | – | – | – | –
CN(C)CCCNc1ccc(-c2cc(Nc3cccc(Cl)c3)ncn2)cn1 | – | – | – | – | – | –
COc1cc(N/N=C/c2ccc(N(C)C)cc2)ncn1 | 60 | – | – | – | – | –
CCCCCc1cc(=O)oc2c(C(CCN3CCCC3)c3cc(OC)c(OC)c(OC)c3)c(OC)cc(OC)c12 (centres undefined) | – | – | 102 | – | – | –
SMILES | TWEAK Fn14 block | HIF-2a block | Peg3 prom inh | TROY NFkB inh | CF NFkB inh | KKLEB tox
Cc1ccc(C(=O)c2ccccc2C(=O)OCC(=O)Nc2cccc([N+](=O)[O-])c2)cc1 | – | – | – | – | – | –
COc1ccc(-n2cc(-c3ccccc3)c3c(NCCCN4CCOCC4)ncnc32)cc1 | – | – | – | – | – | –
Cc1csc2nc(CNC(=O)c3cccc(C(F)(F)F)c3)cn12 | 96.5 | – | – | · | – | –
COc1ccc(OC)c(S(=O)(=O)N2CCCC(C(=O)N3CCOCC3)C2)c1 (centres undefined) | – | – | – | – | – | –
COC(=O)C1=C(C)N(CC2CC2)C(=NCc2cccc(C(F)(F)F)c2)N[C@H]1c1ccccc1 | – | – | – | – | – | –
c1ccc2[nH]c(CCCCCc3nc4ccccc4[nH]3)nc2c1 | – | – | – | – | – | –
O=C(O)c1ccc(OCCCCCCOC2CCCCO2)cc1 (centres undefined) | – | – | – | – | – | –
C=CCn1c(C)nc2c(cnn2-c2ccccc2)c1=O | – | – | – | – | – | –
COc1ccc(/C=C2\N=C(c3ccccc3)NNC2=O)cc1 | – | – | – | – | – | –
CCOC(=O)c1cc(-c2ccccc2)n(Cc2cc(CC)no2)n1 | – | – | – | – | – | –
Cc1cc(/C=C2\C(=N)N3C(SCc4ccccc4)=NSC3=NC2=O)c(C)n1Cc1ccccc1 | – | – | – | – | – | -53
O=C1c2cc([N+](=O)[O-])ccc2-c2cc(Cl)c(NC(=O)C(F)(F)F)cc21 | – | – | – | – | – | –
COc1ccc(N=Cc2sc3ccccc3c2Cl)cc1 | 71 | – | – | 67 | – | –
O=C1CC(c2ccc(O)cc2)Oc2cc(O)cc(O)c21 (centres undefined) | – | – | – | – | – | –
Cc1cc(NC2CCCCC2)nc(NCc2ccccc2)n1 | – | – | 65.5 | – | – | –
CC1=NOC(=O)/C1=C\c1ccc(-c2ccc(Br)cc2C(=O)O)o1 | – | – | – | – | – | –
COc1ccc(Cl)cc1NC(=O)c1cnc2n(c1=O)CCS2 | 53.5 | – | – | – | – | –
COc1ccc(OC(=O)C(C)N2C(=O)c3ccccc3C2=O)cc1 (centres undefined) | – | – | – | – | – | –
Cc1ccc(CNc2ccc(N3CCOCC3)cc2)s1 | – | – | – | 50 | – | –
COc1ccc(NC(=O)C2CCCN2S(=O)(=O)c2cccc3nsnc23)c(OC)c1 (centres undefined) | 70 | – | – | – | – | –
COc1ccc(CNc2ccc3c(c2)CCC3)cc1Br | 57 | – | – | – | – | –
CCCCn1c(CCl)nc2cc(S(=O)(=O)N3CCOCC3)ccc21 | – | – | 58 | – | – | –
Cc1cc(=O)oc2cc(OCC(=O)NCCc3c[nH]c4ccc(F)cc34)ccc12 | – | – | – | – | – | –
CN(C)CCCn1c(SCC(=O)Nc2nc(-c3cccc(Br)c3)cs2)nc2ccccc2c1=O | – | – | 104 | – | – | –
